# According to PubChem BioAssay:
# A number with no mark means an inactive call. For some assays here: Measured potencies and affinities stand elsewhere. The source made the active and inactive calls. Unless noted, how the calls were made is not given here.
# Experiments:
# [1] = antimalarial activity against Dd2 strain (AID 2302;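 active means growth inhibition above 50% at the single 2 µM test dose, taken to imply half-maximal potency below 2 µM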;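 further: 0% = DMSO untreated growth and 100% = chloroquine plus artemisinin killed control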); conditions: P. falciparum Dd2 in RBCs, LDH growth readout, 72 h; at 2 µM; hits give high values
# [2] = HepG2 cytotoxicity, primary screen, cytotoxicity control for P. falciparum antimalarial project, cell-based, ATP luminescence (AID 2303;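 active means inhibition above 50%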;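 further: 0% = DMSO wells and 100% = digitonin-killed cells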); conditions: HepG2 viability, 24-48 h, at 10 µM, hits give high values
# [3] = molecular target: L-lactate dehydrogenase (Plasmodium falciparum (isolate CDC / Honduras)) (UniProt Q27743); experiment: PfLDH activity inhibition – cell lysate, 3D7 strain, counter-screen for P. falciparum growth inhibition project (AID 2304);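 further: 0% = vehicle and 100% = reference inhibitor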; conditions: P. falciparum 3D7 crude extract, LDH APAD/NBT absorbance; at 2 µM; hits give high values
# Chain of L-lactate dehydrogenase (Plasmodium falciparum (isolate CDC / Honduras)) (Q27743 whole entry, looked up): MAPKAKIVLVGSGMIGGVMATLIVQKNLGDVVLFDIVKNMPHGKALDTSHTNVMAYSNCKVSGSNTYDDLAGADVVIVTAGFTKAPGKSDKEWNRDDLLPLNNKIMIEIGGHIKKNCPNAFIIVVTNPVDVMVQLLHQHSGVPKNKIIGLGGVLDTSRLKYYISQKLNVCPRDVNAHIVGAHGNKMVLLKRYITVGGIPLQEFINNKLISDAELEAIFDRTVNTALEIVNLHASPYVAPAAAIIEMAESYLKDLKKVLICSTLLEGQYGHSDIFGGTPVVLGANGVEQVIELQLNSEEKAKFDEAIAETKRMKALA
# [4] = inhibition of 3D7 malaria parasite growth – strain 3D7 (AID 2306);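 further: 0% = DMSO wells and 100% = chloroquine plus artemisinin control wells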; conditions: P. falciparum 3D7 erythrocytic growth, LDH absorbance, 72 h; at 2 µM; hits give high values
# [5] = molecular target: Calcium-dependent protein kinase 1 (Plasmodium falciparum (isolate 3D7)) (UniProt P62344); experiment: PfCDPK1 kinase inhibitors, biochemical, TCAMS library (AID 1159585; cut-off not given, nearly all actives have IC50 up to about 0.98 µM;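 further: inhibitors leave more ATP so luminescence rises with inhibition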); conditions: recombinant PfCDPK1, Kinase-Glo ATP depletion luminescence
# Chain of Calcium-dependent protein kinase 1 (Plasmodium falciparum (isolate 3D7)) (P62344 whole entry, looked up): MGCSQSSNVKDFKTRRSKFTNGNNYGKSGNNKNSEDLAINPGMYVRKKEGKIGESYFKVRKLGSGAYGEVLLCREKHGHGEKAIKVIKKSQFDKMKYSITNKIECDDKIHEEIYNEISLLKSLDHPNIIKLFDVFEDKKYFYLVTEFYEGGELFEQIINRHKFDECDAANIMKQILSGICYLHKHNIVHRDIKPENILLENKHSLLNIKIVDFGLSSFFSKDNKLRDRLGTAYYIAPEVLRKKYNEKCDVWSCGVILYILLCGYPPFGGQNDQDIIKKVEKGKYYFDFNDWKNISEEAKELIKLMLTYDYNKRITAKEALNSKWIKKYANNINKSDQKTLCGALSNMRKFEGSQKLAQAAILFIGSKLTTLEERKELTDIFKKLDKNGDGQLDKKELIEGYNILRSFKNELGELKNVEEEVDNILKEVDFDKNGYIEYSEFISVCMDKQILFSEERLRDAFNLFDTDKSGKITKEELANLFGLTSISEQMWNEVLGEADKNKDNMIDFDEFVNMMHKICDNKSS
# [6] = molecular target: Plasmodium falciparum protein kinase 6 (PK6, PF3D7_1337100) (UniProt Q8IDW1); experiment: PfPK6 kinase inhibitors, biochemical, TCAMS library (AID 1159586); conditions: recombinant PfPK6, Kinase-Glo ATP depletion luminescence
# Chain of Plasmodium falciparum protein kinase 6 (PK6, PF3D7_1337100) (Q8IDW1 1-305): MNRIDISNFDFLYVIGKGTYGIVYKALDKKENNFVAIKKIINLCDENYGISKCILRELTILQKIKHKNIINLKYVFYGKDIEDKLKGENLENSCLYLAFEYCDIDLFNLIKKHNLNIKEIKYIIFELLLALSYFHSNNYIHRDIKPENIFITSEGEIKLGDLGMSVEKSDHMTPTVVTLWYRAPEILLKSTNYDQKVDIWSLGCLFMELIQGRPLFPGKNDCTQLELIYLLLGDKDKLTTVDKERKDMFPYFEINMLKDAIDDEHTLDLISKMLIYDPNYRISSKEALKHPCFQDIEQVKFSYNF
# [7] = molecular target: Protein kinase 7 (PK7), Plasmodium falciparum 3D7 (PF3D7_0213400) (UniProt Q7YTF7); experiment: inhibition of Plasmodium PK7 catalytic activity – biochemical, TCAMS antimalarial set, Kinase-Glo luminescence (AID 1159587); conditions: recombinant PfPK7, Kinase-Glo ATP depletion luminescence
# Chain of Protein kinase 7 (PK7), Plasmodium falciparum 3D7 (PF3D7_0213400) (Q7YTF7 1-343): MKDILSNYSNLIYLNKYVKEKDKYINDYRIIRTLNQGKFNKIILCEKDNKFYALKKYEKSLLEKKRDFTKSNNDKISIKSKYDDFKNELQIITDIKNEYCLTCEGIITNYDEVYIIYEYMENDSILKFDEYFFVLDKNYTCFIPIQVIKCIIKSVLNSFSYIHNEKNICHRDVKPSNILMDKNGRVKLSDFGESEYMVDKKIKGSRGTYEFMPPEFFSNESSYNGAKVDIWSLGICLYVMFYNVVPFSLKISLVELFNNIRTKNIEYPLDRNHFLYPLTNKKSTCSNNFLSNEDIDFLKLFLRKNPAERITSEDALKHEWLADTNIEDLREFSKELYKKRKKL
# [8] = molecular target: Calcium-dependent protein kinase 4 (Plasmodium falciparum (isolate 3D7)) (UniProt Q8IBS5); experiment: PfCDPK4 kinase inhibitors, biochemical, TCAMS library (AID 1159588; cut-off not given, nearly all actives have IC50 up to about 0.91 µM); conditions: recombinant PfCDPK4, Kinase-Glo ATP depletion luminescence
# Chain of Calcium-dependent protein kinase 4 (Plasmodium falciparum (isolate 3D7)) (Q8IBS5 whole entry, looked up): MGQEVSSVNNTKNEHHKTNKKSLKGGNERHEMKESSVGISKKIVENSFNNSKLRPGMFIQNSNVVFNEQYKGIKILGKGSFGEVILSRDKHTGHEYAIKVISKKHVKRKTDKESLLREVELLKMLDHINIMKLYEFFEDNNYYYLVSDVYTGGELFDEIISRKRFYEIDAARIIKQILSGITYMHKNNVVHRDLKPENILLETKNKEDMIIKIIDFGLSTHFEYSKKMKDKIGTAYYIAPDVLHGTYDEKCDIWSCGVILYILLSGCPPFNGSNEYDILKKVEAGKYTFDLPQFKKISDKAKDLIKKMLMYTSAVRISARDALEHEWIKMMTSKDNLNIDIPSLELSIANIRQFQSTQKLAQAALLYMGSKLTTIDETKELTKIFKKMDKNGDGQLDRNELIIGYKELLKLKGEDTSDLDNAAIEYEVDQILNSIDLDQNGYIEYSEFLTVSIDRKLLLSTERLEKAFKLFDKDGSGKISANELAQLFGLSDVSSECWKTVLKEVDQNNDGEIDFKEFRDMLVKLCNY
SMILES,growth inhibition [1],inhibition [2],inhibition [3] [%],growth inhibition [4],outcome [5],outcome [6],outcome [7],outcome [8]
Cn1cnc(CCNC(=O)c2ccc(-c3cccc(-c4nc5ccc(F)cc5[nH]4)c3)cc2)c1,24%,23%,-5,100% (active),inactive,inactive,inactive,inactive
CC1CC(NCCCNc2cc(=O)c3ccccc3[nH]2)c2c1cc(Cl)c(Cl)c2Cl (stereo not given),70% (active),1%,3,98% (active),inactive,inactive,inactive,inactive
Cc1ccoc1C(=O)Nc1cccc(-c2cccc(-c3nc4ccccc4[nH]3)c2)c1,20%,43%,-2,85% (active),inactive,inactive,inactive,inactive
COc1ccc(NC(=O)[C@H](Cc2ccccc2)Nc2nc(NCCN3CCCC3)ncc2C)cc1,9%,26%,1,89% (active),inactive,inactive,inactive,inactive
CC1CN(Cc2cccc(F)c2)CCN1c1ccc(NC(=O)c2cccs2)cc1 (stereo not given),96% (active),-1%,-2,96% (active),inactive,inactive,inactive,inactive
O=C(Nc1cccc(-c2cccc(-c3ccc(F)cc3)n2)c1)c1ccc([N+](=O)[O-])o1,42%,100% (active),4,99% (active),inactive,inactive,inactive,inactive
Cc1ccc(C(=O)Nc2ccc(F)c(F)c2F)cc1S(=O)(=O)N1CCCCC1,69% (active),3%,-8,92% (active),inactive,inactive,inactive,inactive
COc1ccc(CNC2Cc3ccccc3C2)cc1-c1ccc(S(=O)(=O)NCc2ccccc2)s1,25%,22%,4,97% (active),inactive,inactive,inactive,inactive
Cc1cc2c(NC(=O)NC3CCN(CCc4ccccc4Cl)CC3)cccc2cn1,46%,13%,0,102% (active),inactive,inactive,inactive,inactive
CCCCCCCOc1ccc(NC(=O)Nc2ccc(Cn3ncc(N4CCCNCC4)c(Cl)c3=O)cc2)cc1,28%,60% (active),2,87% (active),inactive,inactive,inactive,inactive
